19 compounds from the supplement of paper PMC11732987, “Enantioselective OTUD7B fragment discovery through chemoproteomics screening and high-throughput optimisation” (Communications Chemistry, 2025) can be followed below.

Molecules are shown by their SMILES.

This test deals with T1, USP38 (UniProt Q8NB14).
T1 sequence (whole entry): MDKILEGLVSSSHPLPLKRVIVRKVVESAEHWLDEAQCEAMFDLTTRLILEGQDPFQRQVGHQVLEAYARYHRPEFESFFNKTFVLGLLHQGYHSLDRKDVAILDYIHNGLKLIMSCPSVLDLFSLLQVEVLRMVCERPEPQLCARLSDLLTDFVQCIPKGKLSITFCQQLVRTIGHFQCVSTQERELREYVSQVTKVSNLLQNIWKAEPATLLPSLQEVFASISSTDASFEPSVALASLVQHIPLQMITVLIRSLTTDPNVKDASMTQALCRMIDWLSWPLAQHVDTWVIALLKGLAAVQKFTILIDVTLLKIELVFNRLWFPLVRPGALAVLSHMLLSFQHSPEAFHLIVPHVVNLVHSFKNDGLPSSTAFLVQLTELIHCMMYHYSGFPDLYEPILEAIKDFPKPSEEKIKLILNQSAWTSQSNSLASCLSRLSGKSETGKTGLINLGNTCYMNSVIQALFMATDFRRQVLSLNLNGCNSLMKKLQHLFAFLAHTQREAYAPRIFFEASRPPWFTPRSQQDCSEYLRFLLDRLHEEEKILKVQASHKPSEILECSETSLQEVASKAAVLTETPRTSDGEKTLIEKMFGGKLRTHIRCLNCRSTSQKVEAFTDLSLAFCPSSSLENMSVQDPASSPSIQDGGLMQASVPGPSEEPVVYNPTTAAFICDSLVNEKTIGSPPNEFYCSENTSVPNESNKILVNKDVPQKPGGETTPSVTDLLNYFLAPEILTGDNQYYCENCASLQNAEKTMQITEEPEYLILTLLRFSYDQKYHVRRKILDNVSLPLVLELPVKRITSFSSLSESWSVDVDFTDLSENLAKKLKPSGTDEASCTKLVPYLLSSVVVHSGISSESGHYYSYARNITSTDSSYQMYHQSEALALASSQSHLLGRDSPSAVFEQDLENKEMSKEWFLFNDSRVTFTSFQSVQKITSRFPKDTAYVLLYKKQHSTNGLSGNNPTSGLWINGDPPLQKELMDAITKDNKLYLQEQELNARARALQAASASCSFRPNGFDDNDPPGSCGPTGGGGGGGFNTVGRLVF
Nature of the test: log2 ratio of Biotin-Ahx-Ub-VS probe labelling (fragment/DMSO); higher = less target engagement (more negative = stronger competition), active = hit call of the paper (q ≤ 0.05, log2 ratio ≤ -1). To be noted: compound concentration: 200 uM; treatment time: 3 h. On the procedure: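 Competitive ABPP in HEK293T cell lysate. Lysates were treated with each chloroacetamide fragment at 200 µM for 3 h, then with Biotin-Ahx-Ub-VS (0.5 µM, 1 h), NeutrAvidin-enriched and analysed by diaPASEF LC-MS/MS. Protein LFQ was median-normalised; average log2 ratio is fragment/DMSO from an unpaired t-test (n=3 treated, n=44 DMSO). Hits: q ≤ 0.05, log2 ratio ≤ -1, unique peptides ≥ 2.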
In the case of `O=C(CCl)N1CCCCCCC1`, the “log2 ratio of Biotin-Ahx-Ub-VS probe labelling” value (“log2 ratio” below) was -0.0744 (inactive).
In the case of `CN(C(=O)CCl)C1CCCCC1`, the “log2 ratio” value was 0.0172 (inactive).
To `O=C(CCl)N1CCCC1=O` belongs -0.1 (inactive).
`CC1CCCCC1NC(=O)CCl` (centres undefined): the “log2 ratio” value is -0.0227 (inactive).
Consider `O=C(CCl)NCc1ccco1`, for which the “log2 ratio” value is -0.144 (inactive).
As to `Cc1cccc(NC(=O)CCl)c1`, the “log2 ratio” value is -0.146 (inactive).
For `N#CC1(NC(=O)CCl)CCCC1`, the “log2 ratio” value is -0.0299 (inactive).
With `Cc1nnc(NC(=O)CCl)s1` the figure was -0.33 (inactive); with `CC1CCCCN1C(=O)CCl` (centres undefined), -0.196 (inactive); with `CC(NC(=O)CCl)c1cccs1` (centres undefined), -0.0174 (inactive).
With `Cc1nc(NC(=O)CCl)sc1C` the figure was -0.00435 (inactive); with `CC1CN(C(=O)CCl)CC(C)O1` (centres undefined), -0.205 (inactive); with `O=C(CCl)NCC1CCCO1` (centres undefined), -0.00745 (inactive).
With `O=C(CCl)Nc1cccc(Cl)c1` the figure was -0.568 (inactive).
For the compound `O=C(CCl)NC(C1CC1)C1CC1`, the “log2 ratio” value was -0.124 (inactive).
With `Cc1ncsc1CNC(=O)CCl.Cl` the figure was 0.147 (inactive); with `Cc1cc(NC(=O)CCl)no1`, -0.139 (inactive).
In the case of `O=C(CCl)NCC1CCC1`, the “log2 ratio” value is 0.000742 (inactive).
With `CC(C)CN(C(=O)CCl)C1CC1` the figure was 0.00725 (inactive).
